Several values for one entry are separate records, joined by “and”; a condition that tells them apart may be missing. Identical values can stand only once. Records with an inconclusive call do not appear. Entries that show only a call come without a potency. Activity calls are given as the source filed them. Calls follow the shape of the dose curve; as a rule, active = well fitted cell-killing curve with a large enough effect in the repeat runs; inconclusive = weak or mixed curves, or effect the other way; inactive = no such curve, though single readings can be large or run the other way.
Assay: qHTS assay to identify small molecule agonists of the RXR signaling pathway - cell viability counter screen (AID 1159529); also: nearly all actives have a fitted effect of over 50% in size
Details: RXR-alpha-bla HEK293T viability, CellTiter-Glo, 16 h; series mostly up to 76.8 µM
From the text: National Center for Advancing Translational Sciences [NCATS]
NIH Chemical Genomics Center [NCGC]
U.S. Environmental Protection Agency [EPA]
National Institutes of Environmental Health Sciences [NIEHS]
National Toxicology Program [NTP]
U.S. Food and Drug Administration [FDA]
The Retinoid X receptor (RXR), a nuclear hormone receptor expressed in liver, spleen, placenta, epidermis, central nervous system. These receptors are able to form homo and heterodimers with other nuclear receptors and due to this heterodimerizing ability, RXR functions as master regulators producing diverse physiological effects. Three subtypes of RXR exist; alpha, beta and gamma. Retinoid X receptor alpha (RXR-alpha) has potential roles in metabolic signaling pathways, skin alopecia, dermal cysts, cardiac development, insulin sensitization etc. Therefore screening environmental chemicals on RXR-alpha signaling can be used for the studies focused on such therapeutic applications. For quantification of RXR-alpha ligands signaling, GeneBLAzer RXR alpha-UAS-bla HEK 293T (Life Technologies, Carlsbad, CA) cells containing a beta-lactamase reporter-gene under control of Retinoid X receptor-alpha response element were used to screen Tox21 10K library. The cytotoxicity of the Tox21 compound library against the RXR-alpha HEK 293T cell line was tested in parallel by measuring cell viability using CellTiter-Glo assay (Promega Corporation, Madison, WI) in the same wells.
Tox21 Assay Protocol Summary:
RXR-alpha HEK 293T cells were dispensed at 2,000 cells/6 uL of assay medium containing 2% charcoal-stripped FBS using a Multidrop Combi (ThermoFisher Scientific, Waltham, MA) dispenser. The assay was performed in black wall/clear-bottom 1536-well plates (Greiner Bio-One North America Inc. Monroe, NC). Tetraoctyl ammonium bromide was used as a positive control in the cytotoxicity screen. After the assay plates were incubated at 37 C and 5% CO2 for 5 hr, 23 nL of compounds dissolved in DMSO, positive control or DMSO only were transferred to the assay plate by a Pintool station (Kalypsys, San Diego, CA). The assay plates were incubated at 37 C and 5% CO2 for 16 hr. One uL of LiveBLAzer B/G FRET substrate (Life Technologies) was added using a Flying Reagent Dispenser (FRD) (Aurora Discovery, San Diego, CA) and the plates were incubated at room temperature for 2 hr. Fluorescence intensity (405 nm excitation, 460/530 nm emission) was measured using an Envision plate reader (PerkinElmer, Shelton, CT). For cytotoxicity, 4 uL/well of CellTiter-Glo reagent was added into the assay plates using an FRD. After 30 min incubation at room temperature, the luminescence intensity was measured using a ViewLux plate reader (PerkinElmer).
Potency is read from the fitted curve at half-maximal effect.

SMILES	Potency
NC(=O)C(Cl)Cl	inactive
CN/C(=N\[N+](=O)[O-])NCc1cnc(Cl)s1	inactive
CCC[CH2][Sn]([CH2]CCC)([CH2]CCC)[O][Sn]([CH2]CCC)([CH2]CCC)[CH2]CCC	0.479 µM (active)
CC(Cl)CCl (stereo not given)	inactive
O=C1C2(Cl)C3(Cl)C4(Cl)C(Cl)(Cl)C5(Cl)C3(Cl)C1(Cl)C5(Cl)C24Cl (stereo not given)	24.1 µM (active) and 41.8 µM (active)
Cc1cc2c3c(c1)C(c1ccccc1)=N[C@@H](NC(=O)c1ccncc1)C(=O)N3CC2	inactive
S=C=Nc1ccccc1	inactive
Oc1ccc(Cl)c(Cl)c1	inactive
CN1C(=O)[C@@H](NC(=O)c2cc3ccccc3[nH]2)N=C(c2ccccc2)c2ccccc21	inactive
ClC(Cl)C(Cl)(Cl)Cl	inactive
C#CC1(O)CCCCC1	inactive
N#CCCl	9.08 µM (active)
O=C(Nc1ccc(F)cc1F)c1cccnc1Oc1cccc(C(F)(F)F)c1	inactive
CCN(CC)C(=S)S	19.4 µM (active)
BrCC(Br)(Br)Br	inactive
COP(=S)(OC)Oc1ccc([N+](=O)[O-])c(C)c1	inactive
CCN(CC)Cc1nccn1-c1ccc([N+](=O)[O-])cc1C(=O)c1ccccc1Cl	inactive
CCc1cccc(C)c1N(C(=O)CCl)[C@@H](C)COC	inactive
CC(=O)O.CC(=O)O.CC(=O)O.CC(=O)O.CC(=O)O.CC(=O)O.CC(=O)O.O.O.[Cr].[Cr].[Cr]	inactive
O=C(O)[C@H](O)[C@@H](O)C(=O)O	inactive

SMILES	Potency
CC(C)C(Br)C(=O)NC(N)=O (stereo not given)	inactive
Oc1ccc([C@H]2CNCc3c2ccc(O)c3O)cc1O	inactive
CC(C)N(C(=O)CCl)c1ccccc1	24.5 µM (active)
Cc1ccn2nc(S(=O)(=O)Nc3c(F)cccc3F)nc2n1	inactive
ClC1=C(Cl)[C@]2(Cl)[C@H]3[C@H]([C@@H]4C=C[C@H]3C4)[C@@]1(Cl)C2(Cl)Cl	49 µM (active)
Clc1cc(Cl)c(-c2cc(Cl)c(Cl)cc2Cl)cc1Cl	inactive
CC1(C)[C@H](/C=C2\CCSC2=O)[C@@H]1C(=O)OCc1coc(Cc2ccccc2)c1	inactive
COc1nc(C)nc(NC(=O)NS(=O)(=O)c2ccccc2Cl)n1	inactive
CCCCCON=O	inactive
CNC(=O)Oc1cc(C)cc(C(C)C)c1	inactive
Nc1nc(N)c(N)c(N)n1	inactive
CCOP(=S)(OCC)SC(CCl)N1C(=O)c2ccccc2C1=O (stereo not given)	inactive
CC(C)NCC(O)c1ccccc1Cl (stereo not given)	inactive
COP(=O)(OC)Oc1ccc([N+](=O)[O-])cc1	inactive
ClCBr	inactive
O=C(Cl)c1ccccc1F	inactive
COP(=S)(OC)Oc1nc(Cl)c(Cl)cc1Cl	inactive
O=C(NC(=O)c1ccccc1Cl)Nc1ccc(OC(F)(F)F)cc1	inactive
CC(C)Br	inactive
Clc1ccc(C(c2ccc(Cl)cc2)C(Cl)Cl)cc1	39.5 µM (active) and 38.9 µM (active)

Source: PubChem BioAssay (Tox21)
